The source made the active and inactive calls.

The nature of assay [1]: small molecules captured by biotinylated probe aFSTL3 – biochemical, small-molecule microarray, fluorescence 635/667, stem cell growth factor project, primary screen (AID 1064).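 Also: measures binding of the biotinylated anti-FSTL3 antibody to printed compounds.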 The conditions noted are these: higher = more signal.
The nature of assay [2]: binders from COS7 lysate, DM2A8 probe, primary screen, torsin A project, cell lysate, small-molecule microarray, fluorescence 635/667 (AID 1065). The conditions noted are these: higher = more signal, COS7 lysate expressing mutant human TOR1A.
Assay [3] in a line: small molecules captured by biotinylated probe aFGF2 – biochemical, small-molecule microarray, fluorescence 635/667, stem cell growth factor project, primary screen (AID 1067).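 Also: measures binding of biotinylated aFGF2 protein to printed compounds on slides; z-score merges feature fluorescence and signal-to-noise across triplicate slides.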 The conditions noted are these: higher = more signal.
Assay [4] in a line: small molecules captured by biotinylated probe aFGF10 – biochemical, small-molecule microarray, fluorescence 635/667, stem cell growth factor project, primary screen (AID 1071).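 Also: score merges 667 nm spot intensity and signal to noise from triplicate slides.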 The conditions noted are these: higher = more signal.
For assay [5], the target named is Neurogenic locus notch homolog protein 2 (Homo sapiens) (UniProt Q04721). The assay can be described thus: small molecules binding Notch2 protein – biochemical, small-molecule microarray, 635 nm fluorescence, stem cell growth factors, primary screen (AID 1073). Particulars: higher = more signal.
Chain of Neurogenic locus notch homolog protein 2 (Homo sapiens) (Q04721 whole entry, looked up, canonical isoform): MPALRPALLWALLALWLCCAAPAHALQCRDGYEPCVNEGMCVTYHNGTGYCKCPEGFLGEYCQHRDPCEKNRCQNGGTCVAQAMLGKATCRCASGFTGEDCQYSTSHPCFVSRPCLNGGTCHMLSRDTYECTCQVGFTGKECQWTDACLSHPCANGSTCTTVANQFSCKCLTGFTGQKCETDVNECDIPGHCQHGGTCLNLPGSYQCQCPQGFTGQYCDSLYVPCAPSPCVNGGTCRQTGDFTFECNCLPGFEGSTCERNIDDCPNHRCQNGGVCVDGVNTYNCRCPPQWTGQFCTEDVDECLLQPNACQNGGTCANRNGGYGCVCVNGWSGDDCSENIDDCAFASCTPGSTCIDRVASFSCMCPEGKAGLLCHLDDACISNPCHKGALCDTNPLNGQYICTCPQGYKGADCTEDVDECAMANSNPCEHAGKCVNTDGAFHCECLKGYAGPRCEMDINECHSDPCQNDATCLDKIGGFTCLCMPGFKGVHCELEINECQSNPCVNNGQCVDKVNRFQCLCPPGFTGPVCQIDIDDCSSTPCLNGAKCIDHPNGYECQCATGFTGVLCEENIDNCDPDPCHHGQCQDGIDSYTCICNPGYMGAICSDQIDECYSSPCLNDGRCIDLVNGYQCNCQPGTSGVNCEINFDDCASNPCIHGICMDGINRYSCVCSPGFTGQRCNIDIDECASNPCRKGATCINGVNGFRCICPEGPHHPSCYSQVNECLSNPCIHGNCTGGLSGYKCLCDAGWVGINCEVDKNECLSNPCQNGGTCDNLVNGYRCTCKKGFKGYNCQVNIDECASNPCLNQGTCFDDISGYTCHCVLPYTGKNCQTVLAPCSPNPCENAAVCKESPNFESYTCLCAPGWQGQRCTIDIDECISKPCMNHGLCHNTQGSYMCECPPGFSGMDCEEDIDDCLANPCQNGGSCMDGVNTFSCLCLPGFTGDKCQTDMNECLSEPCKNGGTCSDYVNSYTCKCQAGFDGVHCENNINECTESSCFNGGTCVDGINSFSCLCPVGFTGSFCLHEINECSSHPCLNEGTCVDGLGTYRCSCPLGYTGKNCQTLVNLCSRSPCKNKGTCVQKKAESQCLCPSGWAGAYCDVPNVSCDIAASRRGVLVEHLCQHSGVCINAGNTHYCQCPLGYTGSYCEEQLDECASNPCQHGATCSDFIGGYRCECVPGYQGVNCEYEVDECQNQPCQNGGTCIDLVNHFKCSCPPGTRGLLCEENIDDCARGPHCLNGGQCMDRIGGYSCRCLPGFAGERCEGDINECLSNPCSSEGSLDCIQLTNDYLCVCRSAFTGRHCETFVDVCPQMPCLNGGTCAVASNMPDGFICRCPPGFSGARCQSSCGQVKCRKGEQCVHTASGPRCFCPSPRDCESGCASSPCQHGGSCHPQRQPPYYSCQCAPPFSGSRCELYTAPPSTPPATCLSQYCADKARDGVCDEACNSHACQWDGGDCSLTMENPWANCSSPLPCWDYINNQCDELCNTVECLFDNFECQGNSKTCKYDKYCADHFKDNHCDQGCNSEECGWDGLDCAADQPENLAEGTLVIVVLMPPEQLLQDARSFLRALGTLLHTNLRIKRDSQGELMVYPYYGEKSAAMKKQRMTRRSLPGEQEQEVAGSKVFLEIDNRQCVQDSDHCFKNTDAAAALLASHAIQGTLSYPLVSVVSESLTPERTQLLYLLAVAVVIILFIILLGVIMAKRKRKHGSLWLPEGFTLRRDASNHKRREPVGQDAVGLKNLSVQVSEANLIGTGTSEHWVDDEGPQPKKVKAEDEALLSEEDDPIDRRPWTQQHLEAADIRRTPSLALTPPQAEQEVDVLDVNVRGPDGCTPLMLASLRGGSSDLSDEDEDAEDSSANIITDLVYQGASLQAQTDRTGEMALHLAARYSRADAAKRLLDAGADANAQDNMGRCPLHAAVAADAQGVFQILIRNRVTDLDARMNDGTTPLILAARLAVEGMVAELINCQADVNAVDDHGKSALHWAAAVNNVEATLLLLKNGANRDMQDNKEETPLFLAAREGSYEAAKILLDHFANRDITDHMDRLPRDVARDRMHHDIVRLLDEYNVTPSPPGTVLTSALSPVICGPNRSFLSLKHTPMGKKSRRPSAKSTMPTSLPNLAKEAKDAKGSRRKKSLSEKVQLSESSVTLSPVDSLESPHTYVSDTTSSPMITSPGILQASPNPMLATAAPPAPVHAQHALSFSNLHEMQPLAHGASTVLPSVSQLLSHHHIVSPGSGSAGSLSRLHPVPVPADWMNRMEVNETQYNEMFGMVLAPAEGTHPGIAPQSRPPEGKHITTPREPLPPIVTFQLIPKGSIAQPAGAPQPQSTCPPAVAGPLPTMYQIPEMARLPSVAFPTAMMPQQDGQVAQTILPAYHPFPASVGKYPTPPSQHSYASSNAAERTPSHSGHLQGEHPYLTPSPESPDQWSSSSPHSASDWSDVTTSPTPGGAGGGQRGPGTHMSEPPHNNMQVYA
Assay [6] deals with Pro-neuregulin-1, membrane-bound isoform (Homo sapiens) (UniProt Q02297). The assay can be described thus: small molecules binding neuregulin-1 protein – biochemical, small-molecule microarray, fluorescence 635/667, psychiatric disease protein project, primary screen (AID 1075).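 Also: score combines 667 nm spot fluorescence with signal to noise.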 The conditions noted are these: NRG1 binding, 635 nm fluorescence, higher = more signal.
Chain of Pro-neuregulin-1, membrane-bound isoform (Homo sapiens) (Q02297 whole entry, looked up, the tested form may be a part, canonical isoform): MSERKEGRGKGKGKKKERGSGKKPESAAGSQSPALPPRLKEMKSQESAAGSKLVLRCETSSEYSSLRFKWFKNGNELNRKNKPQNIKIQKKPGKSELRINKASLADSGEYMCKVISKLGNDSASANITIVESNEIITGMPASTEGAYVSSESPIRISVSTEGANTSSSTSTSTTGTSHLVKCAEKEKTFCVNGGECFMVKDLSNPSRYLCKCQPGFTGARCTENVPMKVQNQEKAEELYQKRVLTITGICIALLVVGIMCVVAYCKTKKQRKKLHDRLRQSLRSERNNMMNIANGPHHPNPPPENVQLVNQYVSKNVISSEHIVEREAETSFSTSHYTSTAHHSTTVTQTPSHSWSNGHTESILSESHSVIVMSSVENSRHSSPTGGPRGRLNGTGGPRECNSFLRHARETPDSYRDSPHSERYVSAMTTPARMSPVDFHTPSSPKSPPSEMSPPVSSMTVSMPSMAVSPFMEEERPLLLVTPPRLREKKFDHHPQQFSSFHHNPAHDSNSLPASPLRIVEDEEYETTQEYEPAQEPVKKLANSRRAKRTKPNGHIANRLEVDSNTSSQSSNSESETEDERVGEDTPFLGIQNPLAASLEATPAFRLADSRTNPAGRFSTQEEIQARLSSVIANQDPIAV
Assay [7] concerns Neuregulin-1 EGF-like domain. The assay can be described thus: small molecules binding NRG1 EGF domain – biochemical, small-molecule microarray, 635 nm fluorescence, primary screen (AID 1081).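 Also: binding of the protein to compounds printed on small-molecule microarray slides.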 The conditions noted are these: higher = more signal.
The nature of assay [8]: FRG1 expression reporter modulators in myotubes – cell-based, C2C12 myotubes, firefly/Renilla luciferase, luminescence, FRG1 inhibition for FSHD, primary screen (AID 1084). The conditions noted are these: FRG1 promoter luciferase, higher = more signal, called active from +8 up or from −8 down.
The nature of assay [9]: small molecules captured by biotinylated probe aFST – biochemical, small-molecule microarray, fluorescence 635/667, stem cell growth factor project, primary screen (AID 1086).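 Also: score merges 667 nm fluorescence with signal-to-noise of each printed compound spot.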 Particulars: higher = more signal.
The nature of assay [10]: binders of probe aHhip on microarray, primary screen, stem cell growth factor project, biochemical, small-molecule microarray, fluorescence 635/667 (AID 1087).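 Also: score merges spot fluorescence at 667nm with spot signal to noise ratio.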 The conditions noted are these: higher = more signal.

Take `O=c1cccc(-c2ccc(C(F)(F)F)cc2)o1`: the composite z-score in [1] is -0.0035; in assay [2], -0.814; in assay [3], -0.045; in assay [4], -0.173; in assay [5], -0.33; in assay [6], -0.289. The composite z-score in assay [7] is -0.44; in assay [9], -0.126; in assay [10], -0.0994. Further, in assay [8], the z-score is 3.27 (inactive).
With `CCOC(=O)C[C@H]1[C@H](OC(=O)Cc2ccc3c(c2)OCO3)[C@@H](NC(=O)C2CCCCC2)c2cc(OCCCO)ccc2N1C(=O)c1ccc2ccccc2n1`, the composite z-score is 0.695 in assay [1]; 0.246 in [2]; -0.003 in assay [3]; 0.234 in assay [4]; 0.904 in [5]; 0.196 in assay [6]. In addition, the composite z-score in assay [7] is 0.519; in [9] it was 0.857; in [10] it was -0.335. The z-score in assay [8] is -2.88 (inactive).
Regarding `O=C1OCC=C[C@H]2OC34C=CCN(Cn5nnc6ccccc65)C(=O)[C@H]3N(CCCCCCO)C(=O)[C@@H]4[C@@H]12` (stereo not given in full), the composite z-score in assay [1] is 0.492; in assay [2], -0.334; in assay [3], -0.163; in assay [4], -0.54; in assay [5] it was -0.522; in assay [6] it was 1.91. Also, the composite z-score in assay [7] is 1.52; in assay [9], -0.116; in assay [10], -0.201. Further, the z-score in assay [8] is 0.215 (inactive).
For `CC(C)CN1C(=O)[C@@]2(Cc3ccccc31)c1ccccc1C(=O)N(Cc1ccccc1C(F)(F)F)[C@H]2c1ccc(CO)cc1`, the composite z-score in assay [1] was 0.0106; in assay [2], -0.0077; in assay [3], -0.167; in assay [4] it was 0.2; in [5], -0.202; in assay [6] it was -0.84. For the same compound, the composite z-score in assay [7] is -1.12; in assay [9] it was 0.0594; in [10], -0.374. In [8], the z-score was -1.04 (inactive).
For `NCCCCCNC(=O)[C@@H]1C[C@@H]2C(=O)N[C@@H](CCCCN)C(=O)N2[C@@H]1c1cccc(OCCO)c1`, the composite z-score is 0.0523 in assay [1]; 0.329 in assay [2]; -0.0037 in [3]; -0.202 in [4]; -0.254 in [5]; 2.11 in assay [6]. The figures for the composite z-score in assay [7], in assay [9] and in assay [10] were 0.969, -0.413 and 0.0497, respectively. For the same compound, the z-score in assay [8] was -0.697 (inactive).
`NC(=O)NCC#Cc1ccc2c(c1)[C@]1(C(=O)N2)[C@H](C(=O)Nc2nc3ccccc3s2)[C@H]2C(=O)O[C@H](c3ccccc3)[C@H](c3ccccc3)N2[C@@H]1c1ccc(O)cc1`: the composite z-score in assay [1] is 0.187; in [2] it was 0.544; in assay [3], -0.0415; in assay [4], 0.604; in assay [5], 0.455; in [6], 0.339. Also, the figures for the composite z-score in assay [7], in assay [9] and in [10] were -0.15, 0.623 and 0.142, respectively. In addition, in [8], the z-score was 1.46 (inactive).
Take `COCCOC(=O)N1C(=O)[C@@]2(c3cc(C#CC4(O)CCCCCC4)ccc31)[C@H](C(=O)N1CCCCCCC1)[C@H]1C(=O)O[C@H](c3ccccc3)[C@H](c3ccccc3)N1[C@@H]2c1ccc(OCCO)cc1`: the composite z-score in [1] stood at 3.43; in assay [2] it was 1.62; in assay [3], 0.79; in assay [4] it was 1.2; in [5], 1.26; in assay [6], 2.18. For the same compound, the composite z-score in assay [7] worked out at 1.24; in assay [9], 3.29; in [10], 1.77. Moreover, the z-score in assay [8] was -3.21 (inactive).
For the compound `C=CCC(OC(C)=O)[C@@H]1[C@@H](N(Cc2cc3ccccc3o2)C(=O)Cc2ccc(F)cc2)c2cc(OCCCO)ccc2N1C(=O)c1ccc2ccccc2n1` (stereo not given in full), the composite z-score was -0.0583 in assay [1]; 0.337 in assay [2]; -0.0695 in assay [3]; 0.0991 in assay [4]; -0.0518 in assay [5]; -0.137 in assay [6]. Further, the composite z-score was -0.275 in assay [7], 0.0407 in [9] and 0.0881 in assay [10]. Moreover, the z-score in assay [8] is -0.591 (inactive).
Consider `C=CCOC(=O)[C@@H]1[C@H]2C(=O)O[C@H](c3ccccc3)[C@H](c3ccccc3)N2[C@H](c2ccc(OCCOC(=O)[C@H]3C[C@H]4C(=O)N[C@@H](CC(C)C)C(=O)N4[C@H]3c3ccc(O)cc3)cc2)[C@@]12C(=O)Nc1ccc(I)cc12`, for which the composite z-score in assay [1] came out at 0.054; in assay [2], 1.42; in assay [3], 0.0333; in assay [4], 0.868; in assay [5], 0.718; in assay [6], 0.535. For the same compound, the composite z-score in [7] was 1.35; in assay [9], 0.496; in assay [10] it was -0.0994. The z-score in assay [8] was -0.477 (inactive).
With `O=C1OCCC=C[C@H]2OC34C=CCN(c5ccc(Cl)cc5)C(=O)[C@H]3N(CCCCCO)C(=O)[C@@H]4C12` (stereo not given in full), the composite z-score in [1] was 0.418; in assay [2], 1.77; in assay [3] it was -0.116; in assay [4] it was -0.112; in assay [5], 0.0387; in assay [6], 1.48. Further, the composite z-score was 1.44 in assay [7], -0.149 in [9] and -0.0708 in assay [10]. The z-score in assay [8] was -0.997 (inactive).
Regarding `C=C(C(=O)CC[C@H](OC(C)=O)c1cccc(OCCO)c1)C(C)C`, the composite z-score in [1] is 0.125; in [2], -0.152; in assay [3], -0.189; in [4], -0.582; in [5], -0.739; in [6] it was 0.007. Also, the figures for the composite z-score in assay [7], in assay [9] and in [10] were -0.526, -0.675 and -0.0994, respectively. The z-score in assay [8] was 0.422 (inactive).
Take `CCOC(=O)C[C@H]1[C@H](OC(=O)Cc2ccc3c(c2)OCO3)[C@@H](NC(=O)Cc2ccc(OC)cc2)c2cc(OCCCO)ccc2N1C(=O)c1ccccc1`: the composite z-score in assay [1] was -0.244; in assay [2], 0.188; in [3], -0.11; in assay [4], 0.494; in [5], 0.608; in assay [6], 0.416. In addition, the composite z-score in assay [7] was 0.436; in [9] it was 0.447; in [10], -0.353. In assay [8], the z-score was -1.38 (inactive).
For the compound `COCCOC(=O)N1C(=O)[C@@]2(c3cc(C#CCC(C(=O)OC)C(=O)OC)ccc31)[C@H](c1ccc(OCCO)cc1)N1[C@H](c3ccccc3)[C@H](c3ccccc3)OC(=O)[C@H]1[C@@H]2C(=O)N1CCN(c2ncccn2)CC1`, the composite z-score was -0.372 in [1]; 1.32 in assay [2]; -0.0431 in assay [3]; 0.905 in assay [4]; 1.25 in assay [5]; 1.64 in assay [6]. The composite z-score in [7] was 1.14; in [9], 0.789; in [10], 0.142. Also, the z-score in assay [8] is 0.977 (inactive).
In the case of `COC(=O)[C@]1(CCS(=O)(=O)c2ccccc2)N=C(c2ccc(OCCCO)cc2)O[C@@H]1c1ccccc1CN=[N+]=[N-]`, the composite z-score was 0.0312 in [1]; 0.419 in [2]; 0.0794 in [3]; 0.169 in assay [4]; 1.12 in [5]; 0.959 in assay [6]. Moreover, the composite z-score is 1.35 in assay [7], 0.284 in assay [9] and -0.346 in assay [10]. Besides, the z-score in assay [8] was -1.96 (inactive).
For `COCCCNC(=O)[C@@]1(Sc2ccc(C)cc2)CC(=O)N(C2Cc3ccccc3C2)[C@@H]1c1ccc(CO)cc1I`, the composite z-score in assay [1] was 0.926; in assay [2], -0.247; in assay [3] it was -0.156; in [4], -0.379; in assay [5], -1.02; in assay [6], 1.12. Further, the composite z-score was -0.447 in [7], -0.926 in assay [9] and -0.294 in assay [10]. In [8], the z-score is -0.703 (inactive).
With `CC(C)(C)OC(=O)CC[C@]1(C(=O)O)N=C(c2ccc(OCCCO)cc2)O[C@H]1c1ccccc1CN=[N+]=[N-]`, the composite z-score is -0.169 in assay [1]; -0.246 in assay [2]; 0.0911 in assay [3]; 0.113 in [4]; 0.261 in assay [5]; 1 in assay [6]. Also, the composite z-score was 1.45 in [7], 0.794 in [9] and -0.409 in assay [10]. Further, in assay [8], the z-score was 2.04 (inactive).
For the compound `Cc1ccc(S[C@]2(C(=O)NC(C)C)CC(=O)N(C3Cc4ccccc4C3)[C@@H]2c2ccc(CO)cc2I)cc1`, the composite z-score in assay [1] was 0.125; in assay [2] it was -0.869; in assay [3], -0.216; in [4], -0.667; in assay [5], -0.853; in [6], 1.06. In addition, the composite z-score in assay [7] was 0.381; in assay [9], -0.654; in assay [10] it was -0.858. Further, in [8], the z-score is -1.85 (inactive).

Values taken from PubChem BioAssay.
